Bioassay records as filed in PubChem.
This is a sample that favours compounds with a hit; in the whole collection about 10% have one here.
ALDH1A1 inh: blocks purified human ALDH1A1 activity; 220,000 compounds, 7.3% hits; Potency, µM (top dose mostly 75.3 µM), hits mostly inhibitors; Purified ALDH1A1, NADH fluorescence, propionaldehyde substrate
Target sequence (P00352 whole entry, looked up): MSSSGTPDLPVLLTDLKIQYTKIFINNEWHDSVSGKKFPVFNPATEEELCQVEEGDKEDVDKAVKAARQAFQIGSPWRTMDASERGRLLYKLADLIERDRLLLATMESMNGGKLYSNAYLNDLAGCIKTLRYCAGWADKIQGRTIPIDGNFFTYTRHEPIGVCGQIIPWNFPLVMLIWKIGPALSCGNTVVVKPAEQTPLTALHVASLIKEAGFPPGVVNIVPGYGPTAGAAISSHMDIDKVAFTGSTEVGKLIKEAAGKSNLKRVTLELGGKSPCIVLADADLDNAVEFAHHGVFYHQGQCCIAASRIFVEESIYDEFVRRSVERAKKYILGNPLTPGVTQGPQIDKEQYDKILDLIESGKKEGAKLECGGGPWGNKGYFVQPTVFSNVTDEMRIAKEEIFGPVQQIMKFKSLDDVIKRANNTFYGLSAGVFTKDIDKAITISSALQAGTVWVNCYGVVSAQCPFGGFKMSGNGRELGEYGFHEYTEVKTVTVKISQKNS
HPGD inh: inhibitors of human 15-hydroxyprostaglandin dehydrogenase (HPGD) | P15428 | purified HPGD, NADH fluorescence kinetic, PGE2 substrate | Potency, µM, most hits filed as inhibitors | 150,000 compounds, 4.3% hits | AID 894
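20 nM HPGD preincubated 15 min at room temperature with compound in 50 mM Tris-HCl pH 8, 0.01% Tween 20. Started with 1 mM NAD+ and 30 uM prostaglandin E2; NADH fluorescence (360/450 nm) read 5 times over 30-s intervals, last minus first.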
LMNA splice mod: modulators of lamin A splicing; HeLa LMNA splicing GFP/RFP minigene ratio, 48 h; Potency, µM (titrated, usually from 46.1 µM), hits mostly inhibitors; 200,000 compounds, 0.01% hits; active = well fitted inhibition curve with a large enough effect in the signal ratio, with a control signal flat, not every such curve was filed as active; inconclusive = small, poorly fitted or top-dose-only effect, or effect the other way, or a change in a side signal; the % refers to the signal ratio
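S3 HeLa cells stably expressing lamin A-EGFP splicing minigene plus DsRed2, 600 cells/well, 48 h compound exposure at 37C. Laser-scanning cytometry; analysed as GFP (500-530 nm)/RFP (575-640 nm) total intensity ratio; 0.5% DMSO vehicle.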
Luc counter: Kinase-Glo luciferase inhibition (counter-screen). Q27757. Kinase-Glo luciferase, ATP luminescence, 8 min. Potency, µM (titrated, usually from 38.3 µM), hits mostly inhibitors. 200,000 compounds, 0.28% hits. AID 1379; active = well fitted inhibition curve with a large enough effect; inconclusive = small, poorly fitted or top-dose-only effect; note: nearly all actives have a fitted effect of over 60% in size
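Compounds were added to a substrate mix at pH 7.2 (50 mM imidazole, 10 uM ATP, within the enzyme's linear range), followed by Kinase-Glo detection reagent; luminescence was measured after 8 minutes at ambient temperature.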
PNC assembly inh: inhibitors of perinucleolar compartment assembly; PC3M PTB-GFP, PNC prevalence imaging, 16 h; hits give low values; activity change (PNC), negative = inhibition, % at 10 µM; 140,000 compounds, 3.1% hits; AID 2417;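 active = readout at or below -70, meaning at least 70% loss of cells showing the perinucleolar compartment, a nuclear body marking cancer cells; inconclusive = readout between -30 and a set limit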
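Compounds are pinned in duplicate onto adhered PC3M cells stably expressing GFP-tagged PTB and incubated 16 h at 37 C. Cells are then fixed, nuclei stained with Hoechst, and PNC-positive cells counted.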
Hits are given with their value; . = inactive; ? = inconclusive; / = not tested or not shown; [ ] = dose if it differs, or a comment. Unless noted, calls come from the whole dose curve; as a rule, active = well fitted inhibition curve with a large enough effect (not every such curve was filed as active); inconclusive = small, poorly fitted or top-dose-only effect, or another doubt; inactive = no such curve, though single readings can be large or run the other way.

SMILES	ALDH1A1 inh	HPGD inh	LMNA splice mod	Luc counter	PNC assembly inh
C#CCNc1nc(C)nc2c1nnn2Cc1ccccc1F	11.2µM	.	.	.	?
O=C1Nc2ccccc2S/C1=C/NCc1ccccc1Cl	4.5µM	/	.[9.22 µM]	.	/
Cc1cccc2cc(C3CC(c4ccco4)=NN3S(=O)(=O)c3ccccc3)c(Cl)nc12 (stereo not drawn)	.	.	.	.	-91
COc1ccc2[nH]c(=O)c(CN(CCc3ccccc3)Cc3nnnn3CC3CCCO3)cc2c1 (stereo not drawn)	?	?	.	.	?
O=C1N=C(N2CCCC2)S/C1=C\c1ccccc1	?	.	.	.	.
CC(C)Oc1ccc(C(=O)CCN2CCCCC2)cc1	0.071µM	.	.	.	?
N#Cc1ccc(OC(=O)c2ccc(N=C(N)N)cc2)cc1	.[13.5 µM]	.	/	.[7.66 µM]	/
Cc1ccc(NC(=O)C2CCCN(S(=O)(=O)c3ccc4c(c3)CCCC(=O)N4)C2)cc1Cl (stereo not drawn)	/	/	.	/	/
COc1ccc(S(=O)(=O)N(CC(=O)Nc2ccccc2Cl)Cc2ccccc2)cc1	/	/	.	/	/
COc1ccc(C(CC(=O)Nc2ccccc2OC)n2cccc2)cc1 (stereo not drawn)	.	25.1µM	?	.	.
COc1cc(C=O)ccc1OCCOCCOc1cc(C)ccc1Cl	.	/	?	/	.
O=C(Oc1ccccc1)N1CCC[C@@]2(CCN(c3ncccn3)C2)C1	?	.	/	.	/
CN(C)S(=O)(=O)c1cccc(NC(=O)c2ccc(N3CCOCC3)c([N+](=O)[O-])c2)c1	18µM	.	?	.	.
C[C@@H]1NC(=O)[C@H](CCC(N)=O)NC(=O)c2cc([N+](=O)[O-])cc(I)c2NCC[C@@H](C(N)=O)NC1=O	.	.	.	.	.
C/C=C/c1c(F)c(F)c(Oc2ccc(C(=O)O)cc2)c(F)c1F	.	?	.	.	-84.5
COCCNC(=O)c1onc(CCl)c1C(=O)OC	28.2µM	.	.	.	.
S=C(Nc1ccc(Cl)cc1)N1CCN(Cc2ccccc2)CC1	.	/	?	.	/
CC(=O)N1N=C(c2ccco2)CC1c1ccc(C)cc1 (stereo not drawn)	?	.	.	.	.
Cc1ccc(C)c(S(=O)(=O)Nc2nc3ccc(S(N)(=O)=O)cc3s2)c1	.	/	/	/	/
COc1cc(/C=C2\S/C(=N/S(=O)(=O)c3ccc(C)cc3)NC2=O)c([N+](=O)[O-])cc1OC	?	7.1µM	.	.	?
COC(=O)c1c(NC(=O)C(Cl)Cl)sc2c1C(C(=O)OC)CC2 (stereo not drawn)	0.891µM	/	/	/	/
CC(C)N(Cc1ccccc1)C(=O)/C=C/c1ccccc1[N+](=O)[O-]	5.6µM	/	?	.	/
CCOc1ccccc1N/C(=C(/C(Cl)=C(Cl)Cl)[N+](=O)[O-])n1cncn1	20µM	.	.	.	.
COc1cccc(CNC(=O)CCn2cnc3ccccc3c2=O)c1	/	/	.	/	/
CC(C)(C)c1ccc(C(=O)OCCNC(=O)c2c(Cl)nc3ccccn23)cc1	?	11.2µM	.	.	.
SMILES	ALDH1A1 inh	HPGD inh	LMNA splice mod	Luc counter	PNC assembly inh
CCOC(=O)C1CCCN(C(=O)CSCc2ccccc2)C1 (stereo not drawn)	?	.	.	.	.
O=C(C(=O)N1CCOCC1)c1c[nH]c2ccccc12	.	/	?	.	/
c1ccc2c(c1)OCC(c1nn3c(Cn4nnc5ccccc54)nnc3s1)O2 (stereo not drawn)	11µM	10µM	.	.	.
COc1ccc(N=CC2=C(O)c3ccccc3C2=O)c(OC)c1	?	.	.	4.5µM	?
O=C(CCl)N(c1ccccc1)c1ccccc1	0.045µM	/	/	.	/
COC(=O)c1ccc2c(c1)C(C)(C)C(/C=C/c1ccccc1O)=[N+]2C	?	?	?	4.5µM	.
Nn1c(-c2cccc(Br)c2)n[nH]c1=S	22µM	.	.	.	.
Cc1cc(C)cc(N(CC(=O)NCCSCc2ccccc2)S(C)(=O)=O)c1	.	/	/	.	/
CCOC(=O)c1c(N2C(=O)C3C4C=CC(O4)C3C2=O)sc2c1CCCC2 (stereo not drawn)	2.2µM	16µM	.	.	.
CC(=O)c1ccc(S(=O)(=O)N2CCC(NC(=O)Nc3cccc(F)c3)CC2)cc1	.	/	/	/	/
Cc1ccc(OCC(=O)c2cc(C)n(-c3ccccc3)c2C)c([N+](=O)[O-])n1	?	.	?	.	?
O=C(CSc1ncnc2c1cnn2Cc1ccccc1)Nc1ccc2c(c1)OCCO2	13µM	.	.	.	?
CCC(Sc1nc2ncccc2[nH]1)C(=O)Nc1ccccc1F (stereo not drawn)	/	/	.	/	/
COc1cc(C)c2c(=O)cc(-c3ccccc3)oc2c1	.	.	?	.	/
O=S(=O)(c1ccccc1)N1C2CCC1CC(O)(c1cccnc1)C2 (stereo not drawn)	12.6µM	.	.	.	.
CC(=O)N1CCOc2cc(S(=O)(=O)Nc3cccc(C(F)(F)F)c3)c(Cl)cc21	/	/	.	/	/
CCOc1ccc(CC(=O)NC2CC(=O)N(c3cccc(F)c3)C2)cc1 (stereo not drawn)	/	/	.	/	/
O=c1cc(-c2ccc(O)c(-c3c(O)cc(O)c4c(=O)cc(-c5ccc(O)cc5)oc34)c2)oc2cc(O)cc(O)c12	?	14µM	.	.	.
CN1CCN(C(=O)c2cccc(COc3cc(Cl)ccc3Cl)c2)CC1	10µM	.	.	.	.
C/C(CC(=O)Nc1cccc(Cl)c1C)=N\NC(=O)C(=O)NCC(C)C	?	.	.	.	.
COc1ccc(S(=O)(=O)N2CCOCC2)cc1NC(=O)COC(=O)C1COc2ccccc2O1 (stereo not drawn)	.	.	.	.	-92
O=c1[nH][nH]c(=S)c(=O)[nH]1	?	3.98µM	/	.[7.66 µM]	/
CCOC(=O)c1ccc(Nc2c(-c3ccc(O)cc3)nc3nc[nH]n23)cc1	/	/	.	/	/
c1ccc(CCc2nn3c(Cn4nnc5ccccc54)nnc3s2)cc1	3.5µM	10µM	.	.	.
O=C(CC(c1ccccc1)c1cc(Br)ccc1O)NCCN1CCOCC1 (stereo not drawn)	.	14.1µM	.	.	.
CCOC(=O)C1(C)C=C(Nc2ccc(OC)cc2)C(=O)N1c1ccc(OC)cc1 (stereo not drawn)	2.82µM	?	.	.	.
O=C(NC(=S)Nc1nc(-c2ccccc2)cs1)c1ccco1	14.1µM	/	?	.	/
Cc1ccc(NNC(=O)c2cc(C(C)(C)C)nn2Cc2ccccc2)cc1	15µM	/	/	/	/
CCc1ccccc1NC(=O)CSc1ncccc1C(=O)O	/	/	.	/	/
